Source: PubChem BioAssay AID1224862 (National Center for Advancing Translational Sciences (NCATS), 2016)
Records with an inconclusive call do not appear. Activity calls are given as the source filed them. Calls come from the whole dose curve; as a rule, active = well fitted cell-killing curve with a large enough effect; inconclusive = small, poorly fitted or top-dose-only effect, or effect the other way; inactive = flat fitted curve, though single readings scatter.

Experiment: Compound cytotoxicity measured by an ATP content assay as a counter-screen for lead compounds in human astrocytoma cell line (SNB-19)
Conditions: SNB-19 astrocytoma viability, ATP luminescence; series mostly up to 46.1 µM; activity change, negative = cytotoxicity: at the top concentration
Protocol: National Center for Advancing Translational Sciences [NCATS] Johns Hopkins University School of Medicine Florida State University Assay Overview: Many compounds can cause cytotoxicity at high compound concentrations. […] The compound cytotoxicity may also cause side effects or toxicity in human. Thus, the compound cytotoxicity needs to be measured in each cell type and each compound incubation time - same as these in the compound screening assay. The compound cytotoxicity can be measured by cell viability assays such as the ATP content assay. We use an ATP content assay kit for cell viability measurement. It measures ATP content (level) in human astrocytoma cell line (SNB-19) using a luminescence readout that is proportional to viable cell numbers. Decrease in the luminescence signal after the compound treatment indicates reduced cell viability and cell death caused by compound treatment.
Assay Protocol Summary: The medium for SNB-19 cells is composed of RPMI 1640 (ATCC, Cat.# 30-2001), 10% fetal bovine serum (FBS) (GE healthcare Life Sciences, Cat.# SH30071.03), and 1% Pen/Strep (Gibco, Cat.# 15140-122). The ATP content assay kit (PerkinElmer, Cat.# 6016731) was used to determine cell viability. The reagent was reconstituted and prepared as described by the manufacturer. Cells were seeded in 384- or 1536-well assay plates and cultured at 37 C with 5% CO2 for 16 to 20 hours. The typical cell seeding density in the 1536-well plate assay is 250 cells/well in 3ul medium for SNB-19 cells in tissue culture treated plates. Compounds were added to cells and incubated for a specific time such as 6, 24, or 72 hours before addition of the reagent mixture of the ATP content assay kit at 1:1 ratio. After incubation at room temperature for 10 minutes, the luminescence intensity in assay plates was measured using a ViewLux plate reader (PerkinElmer). […] The percentage inhibitions of the decreased cell viability by small molecules were then calculated that indicate compound cytotoxicity.
In the case of `CCOCCOC(=O)/C=C/c1ccc(OC)cc1`, the “activity change, negative = cytotoxicity” value is reported as 15.8% (inactive).
In the case of `O=C1NC(=O)C(=Cc2ccc(-c3ccc(F)cc3)o2)S1`, the “activity change, negative = cytotoxicity” value is reported as -5.67% (inactive).
For `CC(C(=O)O)c1ccc(C(=O)c2cccs2)cc1` (stereo not given), the “activity change, negative = cytotoxicity” value was 12.4% (inactive).
With `COc1cc(NC(C)CCCN)c2ncccc2c1` (stereo not given) the “activity change, negative = cytotoxicity” value was 7.08% (inactive).
For `CCCCCNC(=O)N1CCC(CN(Cc2ccc(Cl)cc2)Cc2ccc([N+](=O)[O-])s2)C1` (stereo not given), the “activity change, negative = cytotoxicity” value was 15.7% (inactive).
For `O=C(O)c1ccccc1NCCc1ccccc1`, the “activity change, negative = cytotoxicity” value was 27.1% (inactive).
With `O=C(Nc1cc2cc[nH]c2cn1)c1ccccc1` the Potency was 0.388 µM (active).
In the case of `Cc1c(N)c(=O)n(-c2ccccc2)n1C`, the “activity change, negative = cytotoxicity” value is reported as -1.88% (inactive).
In the case of `Cc1cc(O)c2c(c1)C(=O)c1cc(O)cc(O)c1C2=O`, the “activity change, negative = cytotoxicity” value is reported as -13% (inactive).
For `COc1cccc2c1C(=O)c1c(O)c3c(c(O)c1C2=O)C[C@@](O)(C(=O)CO)C[C@@H]3O[C@H]1C[C@H](N)[C@H](O[C@@H]2CCCCO2)[C@H](C)O1`, the “activity change, negative = cytotoxicity” value was -20.6% (inactive).
With `CN1CC(=O)N2C(Cc3c([nH]c4ccccc34)[C@H]2c2ccc3c(c2)OCO3)C1=O` (stereo not given in full) the “activity change, negative = cytotoxicity” value was 12.4% (inactive).
With `Nc1cc(C(F)(F)F)ccc1S` the “activity change, negative = cytotoxicity” value was -3.16% (inactive).
For `CNC(=O)c1ccccc1Sc1ccc2c(/C=C/c3ccccn3)n[nH]c2c1`, the Potency was 10.9 µM (active).
In the case of `CC[C@]1(O)C[C@H]2CN(CCc3c([nH]c4ccccc34)[C@@](C(=O)OC)(c3cc4c(cc3OC)N(C=O)[C@H]3[C@@](O)(C(=O)OC)[C@H](OC(C)=O)[C@]5(CC)C=CCN6CC[C@]43[C@@H]65)C2)C1`, the “activity change, negative = cytotoxicity” value is reported as 0.512% (inactive).
With `Nc1ccc(N=Nc2ccccc2)c(N)n1` the “activity change, negative = cytotoxicity” value was 9.65% (inactive).
For `Cc1ccc(O)c(N=Nc2ccccc2)n1`, the Potency was 7.74 µM (active).
For `Oc1cc(O)cc(/C=C/c2ccc(O)c(O)c2)c1`, the Potency was 24.5 µM (active).
With `O=C(OCc1ccccc1)c1ccc(O)cc1` the “activity change, negative = cytotoxicity” value was -20.4% (inactive).
For `Nc1ccc(O)c(C(=O)O)c1`, the “activity change, negative = cytotoxicity” value was -4.62% (inactive).
With `CC(=O)Oc1cccc2c1C(=O)c1c(OC(C)=O)cc(C(=O)O)cc1C2=O` the “activity change, negative = cytotoxicity” value was -12.9% (inactive).
In the case of `CC=CC[C@@H](C)C(=O)[C@H]1C(=O)N[C@@H](C(C)C)C(=O)N(C)CC(=O)N(C)[C@@H](CC(C)C)C(=O)N[C@@H](C(C)C)C(=O)N(C)[C@@H](CC(C)C)C(=O)N[C@@H](C)C(=O)N[C@H](C)C(=O)N(C)[C@@H](CC(C)C)C(=O)N(C)[C@@H](CC(C)C)C(=O)N(C)[C@@H](C(C)C)C(=O)N1C`, the “activity change, negative = cytotoxicity” value is reported as -12.1% (inactive).
In the case of `O=c1cc(-c2ccccc2)oc2cc(O)c(O)c(O)c12`, the “activity change, negative = cytotoxicity” value is reported as -3.37% (inactive).
In the case of `O=C(Nc1ccc(C(=O)O)c(O)c1)c1ccccc1`, the “activity change, negative = cytotoxicity” value is reported as 4.12% (inactive).
With `CN(C)c1ccc2cc(C(=O)N[C@@H](CCCN=C(N)CCl)C(=O)NCc3ccccc3)ccc2c1` the “activity change, negative = cytotoxicity” value was 4.93% (inactive).
With `CCCCCCCC/C=C/C(=O)O` the “activity change, negative = cytotoxicity” value was 28.3% (inactive).
In the case of `COc1ccc(CC2=NN3C([C@@H](CCc4ccccc4)[C@@H](C)O)=NC(C)C3C(=O)N2)cc1OC` (stereo not given in full), the “activity change, negative = cytotoxicity” value is reported as 10.1% (inactive).
In the case of `O=C(c1ccccc1)c1ccc2n1CCC2C(=O)O` (stereo not given), the “activity change, negative = cytotoxicity” value is reported as 0.488% (inactive).
With `CN1CCN(c2cc3c(nn2)Oc2ccccc2N3C)CC1` the “activity change, negative = cytotoxicity” value was 14.2% [at 23.8 µM] (inactive).
For `C[C@@H]1CCN(C(=O)CC#N)C[C@H]1N(C)c1ncnc2[nH]ccc12`, the “activity change, negative = cytotoxicity” value was 14.7% (inactive).
With `CO[C@H]1C(=O)[C@]2(C)[C@@H](OC)C[C@H]3OC[C@@]3(OC(C)=O)[C@H]2[C@H](OC(=O)c2ccccc2)[C@]2(O)C[C@H](OC(=O)[C@H](O)[C@@H](NC(=O)OC(C)(C)C)c3ccccc3)C(C)=C1C2(C)C` the “activity change, negative = cytotoxicity” value was 8.56% (inactive).
In the case of `C[C@@H](O[C@H]1OCCN(Cc2n[nH]c(=O)[nH]2)[C@@H]1c1ccc(F)cc1)c1cc(C(F)(F)F)cc(C(F)(F)F)c1`, the “activity change, negative = cytotoxicity” value is reported as -15.8% (inactive).
For `N#CC1(c2ccc(NC(=O)c3cccnc3NCc3ccncc3)cc2)CCCC1`, the “activity change, negative = cytotoxicity” value was -12.2% (inactive).
For `Cc1c(NC(=O)c2ccc(C(C)(C)C)cc2)cccc1-c1cn(C)c(=O)c(Nc2ccc(C(=O)N3CCOCC3)cc2)n1`, the “activity change, negative = cytotoxicity” value was -5.55% (inactive).
For `O=C(CS)Nc1ccccc1`, the “activity change, negative = cytotoxicity” value was 31.3% (inactive).
For `Cc1[nH]c(C=C2C(=O)Nc3ccccc32)c(C)c1CCC(=O)O`, the “activity change, negative = cytotoxicity” value was 3.28% (inactive).
In the case of `CC(C(=O)O)c1ccc2c(c1)[nH]c1ccc(Cl)cc12` (stereo not given), the “activity change, negative = cytotoxicity” value is reported as 13.1% (inactive).
For `CC(C)OC(=O)CCCC=CC[C@@H]1[C@H](C=C[C@@H](O)COc2cccc(C(F)(F)F)c2)[C@H](O)C[C@@H]1O`, the “activity change, negative = cytotoxicity” value was -1.19% (inactive).
In the case of `CN(C)c1cc(NC(=O)CNC(C)(C)C)c(O)c2c1C[C@@H]1C[C@H]3[C@H](N(C)C)C(=O)C(C(N)=O)=C(O)[C@@]3(O)C(=O)C1=C2O`, the “activity change, negative = cytotoxicity” value is reported as 13.6% (inactive).
For `CC1(C)OC2=C(C(=O)c3ccccc3C2=O)[C@H](NCc2ccccc2)[C@H]1O`, the Potency was 8.91 µM (active).
With `O=C(O)Cc1ccc(-c2ccccc2)cc1` the “activity change, negative = cytotoxicity” value was 9.96% (inactive).
